From PubChem BioAssay AID504660 (National Center for Advancing Translational Sciences (NCATS), 2011) come the findings set out here.

Several values for one entry are separate records, joined by “and”; a condition that tells them apart may be missing. Equal values may be shown once. Among all 360,000 compounds or so, about 3,700 (1%) were called active. Rule as the data show it: active = activation above about 30%; inactive = the rest. For the sample, actives were picked, then their nearest neighbours and some compounds at random. Some compounds were tested as several samples or in several runs, with calls that do not always agree.

Chain of D(1A) dopamine receptor (Homo sapiens) (P21728 whole entry, looked up): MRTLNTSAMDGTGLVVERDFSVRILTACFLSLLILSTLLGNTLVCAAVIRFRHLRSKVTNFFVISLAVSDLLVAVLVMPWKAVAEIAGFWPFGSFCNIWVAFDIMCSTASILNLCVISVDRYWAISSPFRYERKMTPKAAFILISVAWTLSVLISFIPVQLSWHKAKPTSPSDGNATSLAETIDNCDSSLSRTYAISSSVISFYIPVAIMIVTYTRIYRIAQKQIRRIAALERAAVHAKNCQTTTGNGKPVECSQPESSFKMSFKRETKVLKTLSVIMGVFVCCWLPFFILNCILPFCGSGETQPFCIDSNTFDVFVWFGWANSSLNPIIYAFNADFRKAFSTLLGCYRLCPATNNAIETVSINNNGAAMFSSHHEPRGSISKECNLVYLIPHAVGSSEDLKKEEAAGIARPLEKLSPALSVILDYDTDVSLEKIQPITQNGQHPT

The test addresses D(1A) dopamine receptor (Homo sapiens) (UniProt P21728). Briefly: Allosteric Agonists of the Human D1 Dopamine Receptor: qHTS. Also: 0% is about no effect. As to conditions: HEK293 T-REx D1 cells, calcium flux, agonist mode; at 2 µM; stronger effect = higher value. Put shortly: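 Agonism was scored from calcium flux recorded over 180 s (1 read/s) after pintool compound addition, following a 10-cycle baseline. Cells were inducible force-coupled HEK293 TREx D1, plated overnight at 30 C and loaded with no-wash calcium dye.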
On the technique in general: Quantitative high-throughput screening tests each substance at several concentrations.
Consider `CCc1ccc(/C=N/NC(=O)c2nnn(-c3nonc3N)c2CN2CCc3ccccc32)cc1`, for which the activation is -0.149% (inactive).

For the compound `O=C(N1CCOCC1)N1CCOCC1`, the activation was 2.44% (inactive).

`C/C(=N\NC(=O)CNC(=O)C(c1ccccc1)c1ccccc1)c1ccc(C)cc1`: the activation is 0.588% (inactive).

With `Cc1cc(=O)c2cc(C(=O)Nc3cccc(C)c3C)ccc2[nH]1`, the activation is -0.195% (inactive).

Turning to `CCOc1ccc(S(=O)(=O)c2cn(Cc3ccccc3)c3ccc(OCC)cc3c2=O)cc1`, the activation was 1.46% (inactive).

Consider `Cc1nc(SCCOc2ccc(Cl)cc2)[nH]c(=O)c1Cc1ccccc1`, for which the activation was -1.18% (inactive).

For the compound `Cn1nc(-c2ccccc2)c(CO)c1Sc1ccccc1`, the activation is 2.17% (inactive).

For the compound `CCn1c2ccccc2c2nnc(N3CCN(c4cc(C)ccc4C)CC3)nc21`, the activation was -0.584% (inactive).

In the case of `COc1cccc(C(=O)c2sc3nc(-c4ccccc4)cc(C(F)(F)F)c3c2N)c1`, the activation is 171% (active).

Consider `Cc1ccc(C)c(NC(=O)Cn2ccn(-c3ccc(F)cc3)c(=O)c2=O)c1`, for which the activation is 10.6% (inactive).

For the compound `O=S(=O)(c1ccc2c(c1)OCCCO2)N1CCN(S(=O)(=O)c2c(F)cccc2F)CC1`, the activation is 7.42% (inactive).

Consider `Nc1ccc2nc3c(=O)[nH]c(=S)[nH]c3nc2c1`, for which the activation was 108% (active).

As for `O=C(C1CCC(Cn2c(=O)c3sccc3n(Cc3ccccc3F)c2=O)CC1)N1CCCCC1` (stereo not given), the activation is 1.57% (inactive).

As to `COC(=O)c1ccccc1NC(=O)CN(Cc1ccc(Cl)cc1)S(C)(=O)=O`, the activation was 3.99% (inactive).

Take `CC1=CC2=NC(=O)/C(=C/c3coc4ccccc4c3=O)C(=N)N2O1`: the activation was 227% (active).

Consider `COc1cc(NC(=O)NCC2CCN(Cc3ccc(C)cc3)CC2)cc(OC)c1OC`, for which the activation is 2.18% (inactive) and 0.967% (inactive).

As for `CCOC(=O)c1cc2c(=O)n3ccccc3nc2n(CC2CCCO2)c1=NC(=O)c1ccc(C(C)(C)C)cc1` (stereo not given), the activation was 2.73% (inactive).

Take `COc1ccc(-c2nc3ccc(C(=O)NCc4ccc(C)cc4)cc3nc2-c2ccc(OC)cc2)cc1`: the activation is -0.317% (inactive).

Turning to `O=C(CNC(=O)c1ccc(Br)o1)NCC1CCCO1` (stereo not given), the activation was 0.969% (inactive).

On to `Oc1c(Cl)cc(Cl)c(Cl)c1Cc1c(O)c(Cl)cc(Cl)c1Cl`, for which the activation was 33.5% (active).

Take `Cc1nc(C(=O)NCc2ccccc2)sc1C1(C)CC(c2cccnc2)=NO1` (stereo not given): the activation was 41.4% (active).

On to `O=C(CN1C(=O)/C(=C/c2ccccc2F)Sc2ccccc21)NCc1cccnc1`, for which the activation was 4.38% (inactive).

On to `O=C(/C=C/c1ccc(OCc2c(F)cccc2Cl)cc1)N1CCOCC1`, for which the activation is 59.7% (active).

`Cc1csc2nc(COC(=O)c3ccccc3NC(=O)c3ccccc3Cl)cc(=O)n12`: the activation was 3.01% (inactive).

For the compound `O=C(NCc1ccc2c(c1)CCN2C(=O)c1ccccc1)c1ccccc1`, the activation was 2.65% (inactive).

`Cc1ccc(-c2nc3cccc(C)n3c2Nc2ccc3c(c2)OCCO3)cc1`: the activation was -0.166% (inactive).

Regarding `COc1ccc(OC)c(NC(=O)CSC2=Nc3ccccc3C3=NC(CC(=O)NCCc4ccccc4)C(=O)N23)c1` (stereo not given), the activation was 1.84% (inactive).

As for `COc1ccccc1OCCNCC(O)COc1cccc2[nH]c3ccccc3c12` (stereo not given), the activation was 17.7% (inactive) and 34% (active).

In the case of `COc1cccc(C(=O)NC(=O)Nc2nc(C)cc(C(F)(F)F)n2)c1`, the activation was 2.89% (inactive).

On to `N#C/C(=C/c1ccc(N2CCOCC2)o1)C(=O)N1CCOCC1`, for which the activation was 51.4% (active).

With `O=C(CNC(=O)c1ccccc1F)c1ccc(Br)cc1`, the activation is -0.969% (inactive).

As for `CCn1cc(C(=O)N2CCN(c3cc(Cl)ccc3C)CC2)c(=O)c2cc(S(=O)(=O)N3CCCC3)ccc21`, the activation was -0.309% (inactive).

On to `CCC(=O)N1CCc2cc(Br)cc(S(=O)(=O)Nc3ccc(C)cc3C)c21`, for which the activation was 0.918% (inactive).

Consider `COc1ccccc1N1CCN(Cc2ccc(OC)c3ccccc23)CC1`, for which the activation was 0.832% (inactive).

For the compound `CC1Cc2cc(S(=O)(=O)CCC(=O)NCc3ccc(Cl)cc3)ccc2N1C(=O)C1CC1` (stereo not given), the activation is 14% (inactive).

Consider `O=C(NCc1ccc2c(c1)CCN2C(=O)c1ccccc1)Nc1cc(F)ccc1F`, for which the activation was 2.32% (inactive).

Take `COc1ccccc1C(=O)OCc1cc(=O)n2nc(-c3cccs3)sc2n1`: the activation was 0.554% (inactive).

`CSc1nc(-c2ccc(F)cc2)nc2c1Cc1c(CO)cnc(C)c1O2`: the activation was 1.34% (inactive).

With `CCc1ccc(NC(=O)CN2CCC(C(=O)c3ccc(OC)cc3)CC2)cc1`, the activation was 2.75% (inactive).

Turning to `Cn1nnnc1Sc1ncnc2scc(-c3ccccc3[N+](=O)[O-])c12`, the activation was 1.58% (inactive).

On to `O=C(CCNS(=O)(=O)c1ccccc1)NCCSc1ccc(Br)cc1`, for which the activation was 11.3% (inactive).

As to `Nc1ccccc1Sc1cc(Cl)nnc1Cl`, the activation is 0.62% (inactive).

As for `COc1cc(OC)c(N2CC(C(=O)Nc3cc(Cl)ccc3N3CCOCC3)CC2=O)cc1Cl` (stereo not given), the activation is 6.25% (inactive).

For `CC1=C(C(=O)OCC(C)C)C(c2ccc(OCc3ccccc3)cc2)N2C(=O)CCSC2=N1` (stereo not given), the activation is 13.9% (inactive).

In the case of `Cc1ccccc1N/C(SCc1ccc(Cl)cc1)=C(/C#N)C(N)=O`, the activation was 3.17% (inactive).

In the case of `CCCN1CCN(CCCNC(=O)c2ccc3nc(Cc4ccccc4)oc3c2)CC1`, the activation is 4.88% (inactive).

Turning to `Cc1ccc(S(=O)(=O)N2[C@@H](c3cccc(Cl)c3)C(C(=O)O)=CC[C@H]2c2ccc(Cl)c(Cl)c2)cc1`, the activation was 43.2% (active).

As for `CC(=O)c1c(C)[nH]c(C(=O)COC(=O)c2cccc(S(=O)(=O)N(C)c3ccccc3)c2)c1C`, the activation was 31.9% (active).

On to `COc1ccccc1-c1noc(CSc2nnc(-c3ccccc3)n2-c2ccc(C)c(C)c2)n1`, for which the activation is 0.886% (inactive).

In the case of `CCOC(=O)c1c(C)oc2nc(C)nc(N3CCN(c4ccc(OC)cc4)CC3)c12`, the activation was 0.866% (inactive).

As for `CSc1ncc(Cl)c(C(=O)Nc2ccc(S(=O)(=O)N3CCCC(C)C3)cc2)n1` (stereo not given), the activation is 3.25% (inactive).

For the compound `O=C(N/N=C/C=C/c1ccco1)c1cccs1`, the activation is 2.91% (inactive).

As to `O=C(c1cccnc1)N1CCN(S(=O)(=O)c2cccs2)CC1`, the activation was 1.36% (inactive).

Consider `CC(C)c1ccc(S(=O)(=O)Nc2ccc(O)c(Sc3nc4ccccc4s3)c2)cc1`, for which the activation was 2.29% (inactive).

On to `Oc1ccc(Cl)cc1C1C=C(c2ccc3c(c2)OCO3)NC(c2ccc(F)c(Br)c2)N1` (stereo not given), for which the activation was 16.4% (inactive).
